# Results taken from PubChem BioAssay AID743047 (Broad Institute, 2013).
# Entries with a potency or affinity are not part of this list. Unmarked numbers belong to inactive results. The rule behind the calls is not given here.
# Assay: PAX5 activity inhibitors, dose response, selectivity assay for PAX8 inhibitor project, cell-based, plate reader, dry powder samples (AID 743047)
# Conditions: cell-based PAX5 selectivity counter-screen; series mostly up to 50 µM; activity change, negative = inhibition: at the top concentration
row,SMILES,"activity change, negative = inhibition"
1,O=C(c1cc(-c2cccs2)on1)N1CCN(C(c2ccccc2)c2ccccc2)CC1,4.7% [at 26 µM]
2,C[C@H]1CN([C@@H](C)CO)C(=O)CCCn2nncc2CO[C@@H]1CN(C)C(=O)Nc1ccc(-c2cccs2)cc1,-19.7% [at 35 µM]
3,C[C@H](CO)N1C[C@H](C)[C@H](CN(C)C(=O)Nc2ccc(-c3cccs3)cc2)OCc2cnnn2CCCC1=O,6.43% [at 35 µM]
4,COc1cccc2sc(N(CCCN(C)C)C(=O)CCS(=O)(=O)c3ccccc3)nc12,54.8%
5,COc1cc(/C=C2\SC(=S)N(CCC(=O)N3CCCCC3)C2=O)cc(OC)c1OC,29.9%
6,CN(C[C@H]1N[C@@H](CO)[C@@H]1c1ccc(C2=CCCC2)cc1)C(=O)c1ccc(F)cc1,225% [at 8 µM]
7,CC(C)(C)c1nnc(NC(=O)CCS(=O)(=O)c2ccccc2)s1,19.1%
8,COc1ccc(-c2cc(C(F)(F)F)nc(S(=O)(=O)CCCC(=O)Nc3cc(C)on3)n2)cc1OC,143% [at 26 µM]
9,O=C(CCCN1C(=O)/C(=C\c2cccc(Br)c2)SC1=S)Nc1cccnc1,194%
10,Cc1ccc2cccc(NS(=O)(=O)c3ccccc3)c2n1,-32.9%
11,CN(C)CCCN(C(=O)CCOc1ccccc1)c1nc2c(F)cccc2s1,-13.4%
12,O=C(CCCN1C(=O)/C(=C\c2cccc(Br)c2)SC1=S)Nc1ccccn1,31.7%
13,C[C@@H]1CN([C@H](C)CO)C(=O)CCCn2cc(nn2)CO[C@H]1CN(C)C(=O)Nc1ccc(-c2cccs2)cc1,7.2% [at 35 µM]
14,N#C[C@H]1N[C@H](CO)[C@@H]1c1ccc(C#Cc2ccccc2F)cc1,44.2% [at 35 µM]
15,CC1(C)CC(=O)c2sc(NC(=O)CCS(=O)(=O)c3ccccc3)nc2C1,0.6%
16,O=C1/C(=C/c2ccccc2F)SC(=S)N1CC(=O)N1CCCCC1c1cccnc1 (stereo unspecified),-13.1%
17,Cc1cc(NC(=O)CCCS(=O)(=O)c2nc(-c3cccs3)cc(C(F)(F)F)n2)no1,64.7% [at 26 µM]
18,Cc1ccc(-c2csc(NC3OC(=O)c4ccccc43)n2)cc1 (stereo unspecified),28.5%
19,CC(=O)Nc1ccc(NC(=O)c2nc(S(=O)(=O)Cc3ccccc3)ncc2Cl)cc1,43.2% [at 26 µM]
20,COc1ccc(S(=O)(=O)Nc2ccc3c(c2)CC(=O)N([C@@H](C)CO)C[C@@H](C)[C@@H](CN(C)Cc2ccc(-c4ccccc4)cc2)O3)cc1,-13.4% [at 35 µM]
21,C[C@H](CO)N1C[C@H](C)[C@@H](CN(C)Cc2ccc(-c3ccccc3)cc2)Oc2ccc(NC(=O)C3CC3)cc2CC1=O,-29.4% [at 35 µM]
22,COCC(=O)N1[C@H](CO)[C@H](c2ccc(-c3cccnc3)cc2)[C@@H]1C#N,3.82% [at 35 µM]
23,CN(C[C@H]1N[C@@H](CO)[C@@H]1c1ccc(C2=CCCC2)cc1)C(=O)c1cccc(F)c1,243% [at 8 µM]
24,O=C(CCS(=O)(=O)c1ccccc1)Nc1nc2ccc(F)cc2s1,2.8%
25,COc1ccc(OC)c2sc(N(CCCN(C)C)C(=O)CCS(=O)(=O)c3ccccc3)nc12,64.7%
26,N#C[C@H]1[C@@H](c2ccc(C#Cc3cccc(F)c3)cc2)[C@@H](CO)N1C(=O)C1CCCC1,-34.3% [at 35 µM]
